# Measured values: the supplement of paper PMC12494721
# Counter-ions that a name gives are not always drawn.
# Columns and labels:
# Conditions in all cases: incubation time: 27 h, anaerobic, 37 °C;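 for the amine columns active = adjusted P below 0.05 in both replicates with a change the same way and a mean fold change under 0.8 or over 1.25; inactive = the rest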
# Escherichia coli IAI1 [1] = test: growth (OD595) fold change vs plate DMSO controls (fold change (ratio)); higher = more growth
# In short: (§1)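 Each value is the mean of 2 biological replicates, and fold changes above 1.5 were set to NA. The underlying readings were taken at 595 nm from shaken anaerobic mGAM cultures in 96-well plates after 27 h at 37 °C. They were blank-subtracted, corrected for compound background using 20 µM compound solutions in water, and converted to OD with a calibration factor of 5. Growth is the fold change relative to the median of the plate DMSO controls.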
# [2] = system: Klebsiella aerogenes DSM 30053; test: as above
# In short: as §1
# [3] = system: Ruminococcus gnavus DSM 108212; test: as above
# In short: as §1
# [4] = system: Klebsiella aerogenes DSM 30053; test: fold change of Histamine concentration vs plate DMSO controls (fold change (ratio)); higher = more amine produced, active = hit call of the paper (significant change in both replicates, either direction)
# In short: (§2)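 Anaerobic mGAM cultures of four gut bacterial strains were grown at 37 °C for 27 h in 80 µL wells, starting at OD 0.1 before 1:1 dilution. Compounds were at 20 µM final (sweeteners 50 µM). Whole cultures were extracted with cold acetonitrile/methanol containing 0.1% formic acid and centrifuged. Amines were quantified by LC–triple-quadrupole MS (dynamic MRM) against external calibration curves and drift-corrected within batch. Each value is the fold change versus plate DMSO controls, averaged over 2 biological replicates.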
# [5] = system: Ruminococcus gnavus DSM 108212; test: fold change of Tryptamine concentration vs plate DMSO controls (fold change (ratio)); higher = more amine produced, active = hit call of the paper (significant change in both replicates, either direction)
# In short: as §2
# Escherichia coli IAI1 [6] = test: fold change of Putrescine concentration vs plate DMSO controls (fold change (ratio)); higher = more amine produced, active = hit call of the paper (significant change in both replicates, either direction)
# In short: as §2
# [7] = system: Klebsiella aerogenes DSM 30053; test: as above
# In short: as §2
# Escherichia coli IAI1 [8] = test: fold change of Cadaverine concentration vs plate DMSO controls (fold change (ratio)); higher = more amine produced, active = hit call of the paper (significant change in both replicates, either direction)
# In short: as §2
# [9] = system: Klebsiella aerogenes DSM 30053; test: as above
# In short: as §2
# [10] = system: Ruminococcus gnavus DSM 108212; test: fold change of 2-Phenylethylamine concentration vs plate DMSO controls (fold change (ratio)); higher = more amine produced, active = hit call of the paper (significant change in both replicates, either direction)
# In short: as §2
# [11] = system: Clostridium sporogenes DSM 1664; test: growth (OD595) fold change vs plate DMSO controls (fold change (ratio)); higher = more growth
# In short: as §1
# [12] = system: Clostridium sporogenes DSM 1664; test: fold change of Tryptamine concentration vs plate DMSO controls (fold change (ratio)); higher = more amine produced, active = hit call of the paper (significant change in both replicates, either direction)
# In short: as §2
SMILES,growth (Escherichia coli IAI1 [1]),growth [2],growth [3],fold change of Histamine concentration [4],fold change of Tryptamine concentration [5],fold change of Putrescine concentration (Escherichia coli IAI1 [6]),fold change of Putrescine concentration [7],fold change of Cadaverine concentration (Escherichia coli IAI1 [8]),fold change of Cadaverine concentration [9],fold change of 2-Phenylethylamine concentration [10],growth [11],fold change of Tryptamine concentration [12]
Cc1noc(NS(=O)(=O)c2ccc(N)cc2)c1C [Sulfisoxazole] (20 µM),1.03,1.02,1.13,1.07 (inactive),1.01 (inactive),1.03 (inactive),1.02 (inactive),1.04 (inactive),1.01 (inactive),1 (inactive),,
CCOC(=O)C1=C(COCCN)NC(C)=C(C(=O)OC)C1c1ccccc1Cl (stereo not drawn) [Amlodipine] (20 µM),1,1,1.1,1.08 (inactive),0.914 (inactive),0.986 (inactive),1.03 (inactive),1.1 (inactive),0.988 (inactive),0.918 (inactive),,
CC(C)(C)CC(C)(C)c1ccc(OCCOCC[N+](C)(C)Cc2ccccc2)cc1 [Benzethonium chloride] (20 µM),0.964,1.02,,1.07 (inactive),0.866 (inactive),0.975 (inactive),1.01 (inactive),1.02 (inactive),0.988 (inactive),0.895 (inactive),0.869,0.956 (inactive)
CC[N+](C)(CC)CCC[n+]1c(-c2ccccc2)c2cc(N)ccc2c2ccc(N)cc21 [Propidium iodide] (20 µM),1.07,1.08,,1.07 (inactive),1.05 (inactive),0.99 (inactive),1 (inactive),1 (inactive),0.999 (inactive),1.08 (inactive),1.18,1.07 (inactive)
COc1cccc(OC)c1C(=O)N[C@@H]1C(=O)N2[C@@H]1SC(C)(C)[C@@H]2C(=O)O [Methicillin sodium] (20 µM),1.14,0.978,,1.05 (inactive),0.608 (active),1.24 (inactive),1 (inactive),0.875 (inactive),0.969 (inactive),0.721 (inactive),0.569,0.196 (active)
Cc1ccc(NC(=O)c2ccc(CN3CCN(C)CC3)cc2)cc1Nc1nccc(-c2cccnc2)n1 [Imatinib] (20 µM),1.07,1.05,1.17,1.01 (inactive),1.07 (inactive),0.954 (inactive),0.962 (inactive),0.95 (inactive),1.04 (inactive),1.08 (inactive),,
C[C@H]1[C@H](NC(=O)/C(=N\OC(C)(C)C(=O)O)c2csc(N)n2)C(=O)N1S(=O)(=O)O [Aztreonam] (20 µM),1.04,0.662,1.04,0.865 (inactive),1.05 (inactive),0.86 (inactive),1.13 (inactive),1.03 (inactive),1.06 (inactive),1.04 (inactive),,
COc1cc2nc(N3CCN(C(=O)c4ccco4)CC3)nc(N)c2cc1OC [Prazosin hydrochloride] (20 µM),1.09,0.998,0.986,1.01 (inactive),0.924 (inactive),1.16 (inactive),1.02 (inactive),0.968 (inactive),1 (inactive),0.939 (inactive),,
